Consider 14 compounds from the supplement of paper PMC8047044.

For the assay, the system named is Neuro-2a. As to the kind of experiment: neurite formation score, plate-normalized to DMSO control mean 5.04 (score (0-8 scale)); higher = more or longer neurites. The conditions noted are these: 0.1 µM. The protocol: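 Neuro-2a mouse neuroblastoma cells in PLL-coated 96-well plates were pre-treated for 1 h in DMEM(+) with each kinase inhibitor at 0.1 µM, then switched to serum-free DMEM(-) with inhibitor to induce neurite outgrowth and fixed about 2-3 h later. Three blinded observers scored neurite formation from 0 (no neurites) to 8 (long neurites on almost all cells).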
`C[C@H]1Oc2cc(cnc2N)-c2c(nn(C)c2C#N)CN(C)C(=O)c2ccc(F)cc21` displayed a neurite formation score of 5.08.

In the case of `CC(C)(C)n1nc(Cc2cccc3ccccc23)c2c(N)ncnc21`, the neurite formation score came to 4.58. Then `COc1cccc(-c2cc(=O)c3ccccc3o2)c1N`, with 5.04; and `CCOc1cc(N2CCC(O)CC2)ccc1Nc1ncc2c(n1)N(C)c1ccccc1C(=O)N2C`, with 4.92. Then `Cc1nc(NC(=O)N2CCC[C@H]2C(N)=O)sc1-c1ccnc(C(C)(C)C(F)(F)F)c1`, with 5.21; and `O=C1NC(=O)/C(=C/c2ccc3nccc(-c4ccncc4)c3c2)S1`, with 5.42.

Compound `N[C@@H]1CCCN(c2c(/C=C3\SC(=O)NC3=O)cccc2-c2ccccc2)C1` came in with a neurite formation score of 5.25. Then `Cc1[nH]c(/C=C2\C(=O)Nc3ccc(S(=O)(=O)Cc4c(Cl)cccc4Cl)cc32)c(C)c1C(=O)N1CCC[C@@H]1CN1CCCC1`, with 5.04; and `CN1CCC(COc2cnc(-c3cccc(Cn4nc(-c5cccc(C#N)c5)ccc4=O)c3)nc2)CC1`, with 4.92; and `Cc1ncc(-c2ccnc(Nc3ccc(S(C)(=O)=O)cc3)n2)n1C(C)C`, with 3.54. Take `CNC(=O)CN1CCC(Oc2cc3c(Nc4cccc(Cl)c4F)ncnc3cc2OC)CC1` [AZD8931 (Sapitinib)]: the neurite formation score was 4.25. Compound `CCCS(=O)(=O)Nc1ccc(F)c(C(=O)c2c[nH]c3ncc(-c4ccc(Cl)cc4)cc23)c1F` [Vemurafenib (PLX4032, RG7204)] displayed a neurite formation score of 4.04. `FC(F)(F)c1ccc(CNc2ccc(Cc3c[nH]c4ncc(Cl)cc34)cn2)cn1` [Pexidartinib (PLX3397)] showed a neurite formation score of 5.42. Regarding `CCN(CCO)CCCOc1ccc2c(Nc3cc(CC(=O)Nc4cccc(F)c4)[nH]n3)ncnc2c1` [Barasertib (AZD1152-HQPA)], the neurite formation score is 4.58.
